Data as given in the supplement of paper PMC12632987.

B1: uchl1_155_7495 (protein)
chain: MLEVEVEVVARRPDGTVARERFRFRTEEITPENRRALAERVAERVREFVERHGGDVDVTVRIRSPSQIARASLYRAIRIRLREVAKELGVEVTVRAEPVP
B2: uchl1_155_7502 (protein)
chain: MRTVRITIDVTLPDATETVEVTLERTVSDKPEDREALAEEVAATVDAILAQGKNVRLTVTVTVPDKMVVAASLYQAIRRRVRAVARRHGAEVVITAEVVP
B3: uchl1_143_7494 (protein)
chain: GPVVEPVVVIELRIERTDTPEEIRAKIRAAVEEAVATGKPTVIEITVPADANMRLTVSTSARRVAREAAKEHPDKIKDLRIYARDEETGKRQLIAEVIKE
B4: uchl1_143_7472 (protein)
chain: AAEARPVRTVEIDVTLDDTPEEIEARLLAAAEEAIAAGEDLRIVVTVPPDPNKRLMVNTVAKRVARRVARAHADRVRRLEIYARDAETGKEQLIAEIVRP
B5: uchl1_143_7485 (protein)
chain: EVRVIELTPEQVAAILSASPEAALATLEAIFEAAVALGVDTRVVLPAPADANDRLRLNTLVRRAARRVAKRRADEIDAVVISNERDPDRPARLVVTITVK
B6: uchl1_143_7484 (protein)
chain: EVKVIELSPEEVAEILSASPEEALARLKEILEEAVELGVDTEVVLPAPADANDRLRLNTLVRRAAREVAKKYADKIDSVTISQRLDPDEPPKLVVSIKVK
B7: uchl1_143_7473 (protein)
chain: HHHMMETETVEIEVKEDDTPEEIRERMMKAIEEAIAAGKNLRIVITVPSDANKRLMANTVAKRVAREAAKKYREKLKRLEIYLRDKETGKEDLIALVENP
B8: uchl1_143_7490 (protein)
chain: SSSDLPVEEVTITVTLDDTPEQIRARLRAAIEAAVAAGRALRINITVPADPNMRLMVNTVARRVAREVARAHADRVRHVEIYATDAATGKTDLLAEVVNP
B9: uchl1_143_7477 (protein)
chain: GAPEEPIETIKLTLDASMSDEEIRAKAMAAAEEAAAKGAALEITIVVPPDPNARVRANNIAKRIAREIIQKYGDKIKELKIYLQDEETGKKDLIALYEKP
B10: uchl1_155_7497 (protein)
chain: MTTVTVVVTGTSPDGTTVTKTKTFEGLTSSVADLEALREAMKAMIVETAKEVKGDVDVTVNVTNATANQAVGIGTAARRAANEAGKETGLTVSLTLVGVP
B11: uchl1_143_7475 (protein)
chain: APAALEVLTTHLEVGEDDTPEEIRARLLAAIDEALAAGKAAEIVVTVPPDANKRLMVNTVARRVAREAARRYGDRLRLLRILLRDAETGRTQLVALVERP
B12: uchl1_143_7486 (protein)
chain: EVEVIELSEEEVAEILALSPEEALERLKEILREAVELGKDTRVLIPAPEDANDRLRLNTLVRRAAREVAKEYADKIESVTISQERDPNGRPRIVVEIKVK
B13: uchl1_143_7474 (protein)
chain: PLEHMEIETVEIEVSETDTPEEIEKRLREAIEKGIEKGKALRIVVTVPPDANKRLMVNTVARRVARETAKKYKDKLKYLEILLRDRETGKVDLAALIERP
B14: uchl1_155_7501 (protein)
chain: MATVTVTATGTAPDGTTHTLTKTFEGITSSVEDLLALREAVLALLVELAKKVKGDVDVVVEVSNADANTRVGIGTAVRRAASEAGKQTGLTVSVTIREVA
B15: uchl1_143_7483 (protein)
chain: EVVVIELSPEEVEEILSLSPEEALERVYEILREAVELGRDTEVVFPAPADANDRLRLGTIVRRAARKVAKDRADLIDAVEIYQRRDPNRPPALVVRITRK
B16: uchl1_143_7482 (protein)
chain: EVEVIRLTPEEVEEILSLSPEEALARVKEILAAAVELGKDTEVVFPAPEDANDRLRLGTIVRRAAREVAKEYADKIESVEIYQEKDPDEPPRLVVRITKK
B17: uchl1_143_7492 (protein)
chain: GAAAVPVLRVEITVTRDTTPEELRARLEAAVREAAARKAALEVTITVPPDPNLKLMVNTVARRVARRAAREYADTLPRLTINARDAETGKTQVVAEAVNP
B18: uchl1_155_7500 (protein)
chain: GTTVTVTVTGTASDGTTHTLTKTFEGLTSSVADMEALREAILAMLLELAAKVDGDIKLTVNVRNATANQAVGIGTAVRRAASEAGKKTGKTIDVDITGLP
B19: uchl1_143_7489 (protein)
chain: EVRVLDVSEAEVAEILALSPEEAVAAIYARLSAAIALGVDTEVRFPAPERANDRLRLGTAVRRAARRAARDHADEIADVVIYNERDPDERPRLVVRITRK
B20: uchl1_143_7476 (protein)
chain: PPEALPVLETTIEVSEDDTPEEIRARLMAAIDEALAAGKAARIVIVVPPDANKRLMVNTVARRVAREAARRYGERLRYLEILLRDKETGKEQLVALVERP
B21: uchl1_143_7480 (protein)
chain: GAPARPVVTRTLRFTEEDTPEEIRARITAAIRALVATGQDGVLLLTVPPNPNMRVMVSTVARRALREVAQETRAPGVTLTVEARDEETGKVDVLATADLK
B22: uchl1_155_7496 (protein)
chain: MLRVRVTITGTNADGTTLTRELELEIENPTLEKIQEAAREIAEAVREFALAVDGPVEVRVEVSADRRLHAASFSQALRRALREVAKETGKEITLDVRGVP
B23: uchl1_143_7491 (protein)
chain: GLDNLEVETVEIEVSEEDTPEELAARLREVIEEALAKGKALRIILTVPPDPNVRLMVNTVARRVLREFAQEHRDELKYVEIYARDEETGKEQLLAEFVNP
B24: uchl1_143_7471 (protein)
chain: GEPEPPTLEVHIEVDETTTPEEIREKLWKAIEEAAKAKKNLKITITVPADSNKRLMVTTVAKRVAREAAKKYKNELKKLEIYARDAATGKEQLIAEYENP
B25: uchl1_155_7499 (protein)
chain: GTTVTVTATGTAADGTTHTLTKTFEGITSSVEDMLALRDEILAMLLELAAKVDGDIDLKVDVSNATANQAVGIGTAVRRAASEAGKETGLTINVDITGLP
B26: uchl1_143_7479 (protein)
chain: GAAPRPVVTTTLTFTEEDTPEEIRARITAALRALVATGQDGVLLLTVPPNPHMRVMVNTVARRALREVAQATHAPGVTLTVQARDAETGKVDTLATAVLE
B27: uchl1_143_7493 (protein)
chain: GAPAEEVVVLELTIEETDTPEEIRAKITAAIEEAVATGKPSVVVITVPPDPNVRVTVGNAAKRAVREAAKAHGDQIKDLRVVARDAETGKEQLLAEVVNP
B28: uchl1_143_7487 (protein)
chain: AVEVIELSPEEVAAWLALPDEEALAALEAVLEAAVDRGVDTLVRIPAPEDANDRLRLNTLVRRAARRVAAAHADRIDSVTISQEKDPNGPPRLVVSIRVK
B29: uchl1_143_7478 (protein)
chain: GAPEPEIPVIRLELDAADSDEEIRKRALEAAKEAAEKGAALEIIITVPPDPNARVRANNIAKRLAREIIKKYGDKIKELRVLLRDEETGREDLIALYEKP
B30: uchl1_143_7481 (protein)
chain: SLENVEVLEVEITVTRETRPEDLYARLLAAIREAHAAGKALRITITVEPDANVRVMVGNVAKRAVRDAAQELGEPFVRTLILARDAETGKTQTLVDVEAP
B31: uchl1_143_7488 (protein)
chain: EVKVIELSPEEVAEILSLSDEEALARLKEIIEAAVELGVDTEIRIPAPEDANDRLRLHTLVKRAAREVAKKYADKIDSVEIYQELDPNARPRIVVRITVK
B32: uchl1_155_7498 (protein)
chain: GTTVTVTATGTAADGTVVTSTTTFTGLTSSVADMQALQAAILAQLLAVAAQVDGDIDLAVTVSNATANQAVGIGTAVRRAASQAGKQTGLTINVTLTGAP

The binders below were run against UCHL1, P09936 (assay: median log2 fold change of GCK-ALFA target abundance (FLAG IP / Myc IP barcode read proportion) (log2 ratio); each designed protein is fused to an ALFA-tag nanobody in HEK293 cells to bring the named protein to FLAG-tagged glucokinase (GCK); Myc marks an untargeted standard; higher = target protein stabilised (more abundant)). Details: target protein: 3xFLAG-MCP-GCK-ALFA reporter; HEK293 landing pad (RPLP).
Chain of UCHL1, P09936 (P09936 whole entry, looked up, the tested form may be a part): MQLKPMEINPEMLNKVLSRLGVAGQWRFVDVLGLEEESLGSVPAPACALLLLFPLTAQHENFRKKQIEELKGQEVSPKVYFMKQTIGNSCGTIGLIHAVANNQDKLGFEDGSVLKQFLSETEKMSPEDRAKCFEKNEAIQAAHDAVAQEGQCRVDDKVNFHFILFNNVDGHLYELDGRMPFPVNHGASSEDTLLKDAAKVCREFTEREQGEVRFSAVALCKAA
In short: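 Sequencing of reverse-transcribed, amplified circular RNA barcodes from anti-FLAG and anti-Myc immunoprecipitates provided the readout for an ALFA-nanobody-fused binder library recombined into HEK293 landing-pad cells. Those cells were induced with 2 μg mL^−1 doxycycline, transfected with a plasmid expressing a FLAG-tagged target and a Myc-tagged standard, and lysed after 48 h. Target abundance is the per-binder median log2 ratio of FLAG to Myc barcode read proportions. Only barcodes at a proportion of ≥10^−7 in both replicates and binders with ≥3 barcodes per replicate were kept, with a 10^−6 pseudocount added before the two replicates were pooled.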
With B1 the “median log2 fold change” value was -0.0429. With B2 the “median log2 fold change” value was -0.0533. In the case of B3, the “median log2 fold change” value is reported as 0.397. In the case of B4, the “median log2 fold change” value is reported as 0.3. In the case of B5, the “median log2 fold change” value is reported as -0.394. With B6 the “median log2 fold change” value was 0.0432. For B7, the “median log2 fold change” value was 0.139. B8 was tested, and the “median log2 fold change” value was 0.232. B9 was tested, and the “median log2 fold change” value was 0.136. For B10, the “median log2 fold change” value was 0.314. For B11, the “median log2 fold change” value was 0.136. In the case of B12, the “median log2 fold change” value is reported as 0.252. B13 was tested, and the “median log2 fold change” value was 0.325. B14 was tested, and the “median log2 fold change” value was 0.237. B15 was tested, and the “median log2 fold change” value was -0.0334. In the case of B16, the “median log2 fold change” value is reported as 0.231. B17 was tested, and the “median log2 fold change” value was 0.184. For B18, the “median log2 fold change” value was 0.302. With B19 the “median log2 fold change” value was 0.144. For B20, the “median log2 fold change” value was 0.0615. B21 was tested, and the “median log2 fold change” value was -0.0743. In the case of B22, the “median log2 fold change” value is reported as 0.0376. For B23, the “median log2 fold change” value was 0.302. B24 was tested, and the “median log2 fold change” value was 0.0842. In the case of B25, the “median log2 fold change” value is reported as 0.302. With B26 the “median log2 fold change” value was 0.219. With B27 the “median log2 fold change” value was 0.229. B28 was tested, and the “median log2 fold change” value was 0.226. In the case of B29, the “median log2 fold change” value is reported as 0.179. For B30, the “median log2 fold change” value was 0.391. With B31 the “median log2 fold change” value was 0.21. In the case of B32, the “median log2 fold change” value is reported as 0.16.
